According to PubChem BioAssay (NCI):
Compounds without any hit were thinned out: in the full panel of roughly 83,000, 20% have a hit.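 Method: cells in 96-well plates; compound added at one concentration; 48 h incubation; percent growth measured; values under 10 scored active.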 Values without a mark were called inactive. Calls of active or inactive are those of the source.

What was measured:
Assay in all cases: NCI-60 one-dose screen, 48 h (100 = growth as untreated, 0 = no growth, -100 = all killed)
Details in all cases: 10 µM unless noted
NCI-H23 lung = tested on: NCI-H23 lung
NCI-H226 lung = tested on: NCI-H226 lung
NCI-H322M lung = tested on: NCI-H322M lung
HOP-62 NSCLC = tested on: HOP-62 NSCLC
NCI-H460 lung = tested on: NCI-H460 lung
HOP-92 NSCLC = tested on: HOP-92 NSCLC
NCI-H522 lung = tested on: NCI-H522 lung
A549/ATCC NSCLC = tested on: A549/ATCC NSCLC
786-0 renal = tested on: 786-0 renal
COLO 205 colon = tested on: COLO 205 colon

Row | SMILES | growth (NCI-H23 lung) | growth (NCI-H226 lung) | growth (NCI-H322M lung) | growth (HOP-62 NSCLC) | growth (NCI-H460 lung) | growth (HOP-92 NSCLC) | growth (NCI-H522 lung) | growth (A549/ATCC NSCLC) | growth (786-0 renal) | growth (COLO 205 colon)
1 | O=C(CCCCCCN1CC(=O)N2[C@@H](c3cccs3)c3[nH]c4ccccc4c3C[C@H]2C1=O)NO | 94.1% | 107% | 79.8% | 91.2% | 77.2% | 69% | 44.7% | 98.9% | 103% | 93.1%
2 | O=C(/C=C/c1ccccc1Cl)Nc1ncc(Cc2cc(Cl)ccc2Cl)s1 | 50.9% | 39.4% | 48.5% | 22% | 8.08% (active) | 35.4% | 12.3% | 40% | 33.3% | 5.37% (active)
3 | CCCCN1C(=O)/C(=c2\sc3n(c2=O)C2C(NN=3)N(CC)C(=O)N2CC)c2cc(C)ccc21 (stereo not given) | 95.5% | 87.3% | 88.1% | 108% | 102% | 86.5% | 88.3% | 91.4% | 94.4% | 94%
4 | Cc1ccc(NC(=O)Nc2nc3ccc([N+](=O)[O-])cc3s2)cc1 | -4.55% (active) | 6.4% (active) | 4.58% (active) | -4.29% (active) | 3.09% (active) | -33% (active) | -10.6% (active) | 4.97% (active) | 8.32% (active) | 48.8%
5 | CCN(CC)c1ccc(/C=N/NC(=O)c2ccc(S(N)(=O)=O)cc2)cc1 | 25.1% | 45.1% | 28.1% | 18.6% | 7.17% (active) | 72.3% | 18.7% | 26.1% | 9.66% (active) | 11.1%
6 | NC(=S)n1c(=O)n(-c2cccc(C(F)(F)F)c2)c(=O)c2cc(-c3ccc(F)cc3F)ccc21 | -5.28% (active) | 9.53% (active) | 6.11% (active) | 1.42% (active) | 6.23% (active) | -29.9% (active) | -4.04% (active) | 7.29% (active) | 11.4% | 37.5%
7 | COc1ccc2[nH]cc(/C=N/Nc3ccnc4cc(Cl)ccc34)c2c1 | -91.8% (active) | -78.7% (active) | -100% (active) | -56.7% (active) | -78.1% (active) | -91.6% (active) | -62.4% (active) | -49.2% (active) | -92.3% (active) | -56.7% (active)
8 | CN1CCN(c2ccc(C(=O)/C=C/c3cc(F)cc(C(F)(F)F)c3)cc2)CC1 | 72% | 61.8% | 78.9% | 93.1% | 80.2% | 40.6% | 83.4% | 66.2% | 89.7% | 100%
9 | O=C1/C(=C/C=C/c2ccco2)SC(=S)N1Cc1ccccc1 | 89.6% | 95.2% | 91.8% | 105% | 95.2% | 87.1% | 98.4% | 93.7% | 101% | 121%
10 | C[C@H]1OCC2(CCN(c3cnc(C(=O)Nc4cc(F)cc5cccnc45)cn3)CC2)[C@H]1N | 75.3% | 80% | 81.4% | 84.1% | 89.1% | 34.7% | 31.6% | 77.3% | 60.1% | 13.3%
11 | CC[C@H](CC[C@@H](C)[C@H]1CC[C@H]2[C@@H]3CC(=O)C4=CC(=O)/C(=C/c5ccc([N+](=O)[O-])cc5)C[C@]4(C)[C@H]3CC[C@]12C)C(C)C | 103% | 103% | 103% | 104% | 106% | 114% | 97.4% | 99% | 99% | 118%
12 | C=C(C)[C@@H]1CC[C@]2(C(=O)N3CCN(C)CC3)CC[C@]3(C)[C@H](CC[C@@H]4[C@@]5(C)CC[C@H](OP(=O)(OCC)OCC)C(C)(C)[C@@H]5CC[C@]43C)[C@@H]12 | 83.1% | 75.8% | 101% | 96.2% | 91.3% | 63.8% | 81.7% | 75.6% | 70.3% | 90.8%
13 | Cc1cccc(N2CCN(C3=C(Cl)C(=O)c4ncccc4C3=O)CC2)c1 | 55.3% | 90.3% | 93.8% | 83.3% | 58.4% | 144% | 26.7% | 93.8% | 104% | 90.4%
14 | Cc1[nH]c(C(=O)Nc2ccc(S(=O)(=O)N3CCCCC3)cc2OCCOCCOCCOCCOCCOCCOCCOCCOCCOc2cc(S(=O)(=O)N3CCCCC3)ccc2NC(=O)c2[nH]c(C)c3c2CCCCC3=O)c2c1C(=O)CCCC2 | 20.8% | -2.37% (active) | 34.1% | 12.5% | 35.6% | 16.9% | 0.322% (active) | 24.1% | 40.2% | -30.3% (active)
15 | Cc1c(C(=O)/C=C/c2ccc(Cl)cc2)nnn1-c1ccc2oc(=O)ccc2c1 | 92.9% | 85.4% | 98.5% | 107% | 102% | 79.4% | 88.8% | 103% | 101% | 108%
16 | Cc1ccc2c(n1)C(=O)C(Cl)=C(Nc1ccc(C(=O)OC(C)(C)C)cc1)C2=O | 75.2% [9.25 µM] | 85.8% [9.25 µM] | 101% [9.25 µM] | 106% [9.25 µM] | 102% [9.25 µM] | -54.9% [9.25 µM] (active) | -14.1% [9.25 µM] (active) | 99.9% [9.25 µM] | -56.4% [9.25 µM] (active) | -46.1% [9.25 µM] (active)
